Screening data: PubChem, National Center for Advancing Translational Sciences (NCATS)
POLB inh: DNA polymerase beta (human) inhibition. P06746. Pol beta primer extension/strand displacement, fluorescence kinetic. Potency, µM (titrated, usually from 114 µM), hits mostly inhibitors. 340,000 tested, 1.3% active. AID 485314
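Homogeneous kinetic assay of primer extension and strand displacement by 10 nM Pol beta, preincubated 15 min at room temperature with compound before 50 nM substrate (final) was added. Read at 0 and 10 min; four-parameter Hill fit.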
L3MBTL1 inh: inhibitors of human L3MBTL1; Q9Y468; AlphaScreen L3MBTL1–H3K9me1 peptide binding; Potency, µM (series often up to 57.1 µM), usual class: inhibitors; 230,000 tested, 0.66% active; note: nearly all actives have a fitted effect of over 60% in size
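Read-out is AlphaScreen signal from streptavidin donor and nickel chelate acceptor beads (10 ug/mL final each) bridging L3MBTL1 (50 nM) and biotinylated K9-monomethylated H3(1-15) peptide (75 nM), after 30 min compound exposure at room temperature.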
Pol iota inh: DNA polymerase iota (human) inhibition; Pol iota fluorescent replication assay, 10 min; 390,000 tested, 1% active; Q9UNA4; Potency, µM (highest dose often 115 µM), hits mostly inhibitors
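Fluorescent replication assay read twice, at 0 min and 10 min after adding 50 nM (final) substrate. Enzyme (10 nM) and compounds were first incubated 15 min at room temperature; enzyme-free buffer wells were negative controls.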
Pol eta inh-1: inhibitors of human DNA polymerase eta. Q9Y253. AID 588591. 390,000 tested, 1.2% active. Potency, µM (series often up to 114 µM), usual class: inhibitors. recombinant Pol eta, fluorescent DNA replication assay
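Pol eta (10 nM) was preincubated with compounds for 15 min at room temperature, after which fluorescent replication substrate (50 nM final) was added to start the reaction. Fluorescence was read kinetically at 0 and 10 min.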
Pol kappa inh-1: inhibitors of human DNA polymerase kappa. Q9UBT6. purified Pol kappa, fluorescent DNA synthesis assay, 10 min. Potency, µM (highest dose often 107 µM), most hits filed as inhibitors. 400,000 tested, 0.53% active
Target sequence (Q9UBT6 whole entry, looked up): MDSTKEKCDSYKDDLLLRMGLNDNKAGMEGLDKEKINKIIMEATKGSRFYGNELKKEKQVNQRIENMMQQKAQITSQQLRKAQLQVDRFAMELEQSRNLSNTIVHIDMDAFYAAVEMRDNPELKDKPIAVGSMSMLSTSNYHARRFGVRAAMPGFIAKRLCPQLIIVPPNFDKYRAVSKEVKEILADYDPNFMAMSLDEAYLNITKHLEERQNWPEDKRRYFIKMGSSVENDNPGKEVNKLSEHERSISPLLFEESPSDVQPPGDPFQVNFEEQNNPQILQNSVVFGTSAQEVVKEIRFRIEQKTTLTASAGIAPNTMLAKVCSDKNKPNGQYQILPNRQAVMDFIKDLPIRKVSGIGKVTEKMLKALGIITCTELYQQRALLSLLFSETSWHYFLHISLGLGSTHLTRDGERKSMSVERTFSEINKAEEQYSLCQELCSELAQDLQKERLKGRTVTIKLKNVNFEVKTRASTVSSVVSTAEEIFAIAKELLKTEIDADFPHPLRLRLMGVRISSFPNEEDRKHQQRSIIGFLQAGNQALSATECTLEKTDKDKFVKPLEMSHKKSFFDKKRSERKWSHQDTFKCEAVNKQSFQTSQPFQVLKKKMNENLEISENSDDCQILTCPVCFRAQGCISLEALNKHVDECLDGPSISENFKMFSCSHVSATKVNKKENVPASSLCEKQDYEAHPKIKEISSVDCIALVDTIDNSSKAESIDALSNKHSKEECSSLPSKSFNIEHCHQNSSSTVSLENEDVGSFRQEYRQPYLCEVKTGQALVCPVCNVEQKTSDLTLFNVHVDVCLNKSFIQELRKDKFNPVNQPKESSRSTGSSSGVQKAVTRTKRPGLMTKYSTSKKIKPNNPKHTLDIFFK
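First, compounds were pin-transferred onto 10 nM Pol kappa. After 15 min at room temperature, substrate was added to 50 nM final. Fluorescence was then measured kinetically at 0 and 10 min.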
PGK validate: TbPGK inhibition, hit validation. shares compounds with Pol kappa inh-1. TbPGK coupled GAPDH assay, Kinase-Glo luminescence. Potency, µM (highest dose often 57.5 µM), actives largely listed as inhibitors. 500 tested, 79% active; note: nearly all actives have a fitted effect of over 65% in size
POLI cherry-pick: Confirm cherry-picked inhibitors of human polymerase iota; 1,500 tested, 77% active; AID 720496; shares compounds with Pol kappa inh-1; Potency, µM, usual class: inhibitors; Pol iota primer extension, TAMRA/BHQ fluorescence
Pol kappa inh-2: confirmation of human DNA polymerase kappa inhibitors; 920 tested, 76% active; AID 720501; purified Pol-kappa, fluorescent strand-displacement substrate; shares compounds with Pol eta inh-1; Potency, µM, actives largely listed as inhibitors
Pol eta inh-2: confirmation of human DNA polymerase eta inhibitors. shares compounds with Pol eta inh-1. Pol eta primer extension, TAMRA/BHQ fluorescence, 10 min. Potency, µM, actives largely listed as inhibitors. 2,600 tested, 64% active. AID 720502
A number is an active result; . = inactive; ? = inconclusive; / = no result shown; [ ] = another dose, or the depositor's remark. Shown are actives, neighbours in structure and some others; about 2.4% of the full set was active somewhere. Calls come from the whole dose curve; as a rule, active = well fitted curve in the direction sought with a large enough effect; inconclusive = small, poorly fitted or top-dose-only effect, or another doubt; inactive = no such curve, though single readings can be large; an effect the other way counts as inactive or inconclusive.

SMILES	POLB inh	L3MBTL1 inh	Pol iota inh	Pol eta inh-1	Pol kappa inh-1	POLI cherry-pick	Pol eta inh-2	others
N#CC1=C(S)N(c2ccc(F)cc2)C(c2cccs2)NC1=O (configuration not stated)	.	/	.	.	.	/	/
C=CCn1c(O)c(N=NC(=O)CNC(=O)/C=C/c2ccco2)c2ccccc21	14µM	?	28µM	50µM	?	38	76
CCNc1nc(NCC)n2c(SCC(=O)Nc3ccccc3)nnc2n1	.	.	.	.	.	/	/
CN(C)c1ccc(/C=C/c2ccnc3c(O)ccc(O)c23)cc1	/	/	.	/	.	/	/
CCOCCc1nnc(NC(=O)CCc2ccccc2)s1	.	/	.	.	.	/	/
N#Cc1c(SCC(=O)Nc2nccs2)sc2c(O)cc(=O)[nH]c12	8.9µM	/	13µM	14µM	45µM	47	30	Pol kappa inh-2=17
Cn1c(SCC(=O)N/N=C/C=C\c2ccco2)nc2ccccc21	44.7µM	?	12.6µM	22.4µM	28.2µM	?	67.5	Pol kappa inh-2=67
CCc1nn2c(=O)cc(COc3ccc(/C=C4\C(=N)N5N=C(C)SC5=NC4=O)cc3)nc2s1	35µM	/	?	7.1µM	79µM	34	48	Pol kappa inh-2=19
Cc1ccc(S(=O)(=O)N(CC(=O)O)Cc2ccco2)cc1	?	/	28µM	18µM	?	67	19
O=c1c(O)c(-c2ccccc2)oc2cccc(O)c12	/	/	/	/	.	/	/
COc1ccc(/C=N/Nc2cc(C)nc3ccc(OC)cc23)c(OC)c1	32µM	.	?	?	?	38	48
CCn1ccc2cc(S(=O)(=O)N3CCC(C(=O)NCCc4ccc(C)cc4)CC3)ccc21	.	/	.	.	.	/	/
COc1ccc(/C=C/C(=O)OCC(=O)NCc2ccco2)cc1OC	40µM	?	22µM	50µM	?	?	?
OC(c1ccccc1)C(NCc1ccccc1)c1ccccc1 (configuration not stated)	/	/	/	.	/	/	/
COc1ccc(-c2cc(=O)c3c(O)cc(O)c(-c4cc(-c5cc(=O)c6c(O)cc(O)cc6o5)ccc4OC)c3o2)cc1	/	/	/	/	.	/	/
CC(C)C1Nc2c(O)cc(Cl)c([N+](=O)[O-])c2C2C=CCC21 (configuration not stated)	?	.	?	.	.	/	/
CN(C)C(=O)COC(=O)c1ccc(S(=O)(=O)NCc2ccco2)cc1	25µM	?	?	22µM	?	60	38
N#C/C(=C\c1ccc(OCc2ccc(F)cc2)cc1)C(=O)Nc1cccc(C(=O)O)c1	?	/	?	40µM	?	?	?	Pol kappa inh-2=42
O=C(CSc1nc2ncccc2o1)Nc1cccc(C(F)(F)F)c1	.	/	.	.	.	/	/
CN(C)c1ncc(C2=C(Cl)C(=O)C(N3CCCC3)=C(Cl)C2=O)s1	/	/	7.9µM	20µM	28µM	38	34
Cc1ccc(NC(=O)CN(C)C(=O)COc2ccc(Br)cc2)cc1	/	/	/	.	/	/	/
O=C(NCc1cccs1)c1ccc2c(=O)n3nc(Nc4ccccc4)sc3nc2c1	?	/	.	?	.	?	/
Cc1cc(SCC(=O)Nc2ccc3[nH]c(=O)[nH]c3c2)nc2ccccc12	/	.	?	40µM	.	60	/	Pol kappa inh-2=?
CC(=O)c1cccc(NC(=O)CCCSc2nc(-c3ccco3)cc(C(F)(F)F)n2)c1	.	/	.	?	.	/	/
COc1ccc(NC(=O)/C(C#N)=C\c2ccc(OCc3ccc(C(=O)O)cc3)c(OC)c2)cc1	.	/	32µM	?	.	?	?
SMILES	POLB inh	L3MBTL1 inh	Pol iota inh	Pol eta inh-1	Pol kappa inh-1	POLI cherry-pick	Pol eta inh-2	others
COC(=O)c1cc(OC)c(OC)c(OC)c1NC(=O)c1cc(=O)n(C)c(=O)n1C	.	/	.	.	.	/	/
O=c1ccc2ccc(OS(=O)(=O)O)cc2o1	/	/	/	/	.	/	/
C/C(=N\Nc1ccc(Cl)c(C(=O)O)c1)c1ccc[nH]1	32µM	28µM	45µM	14µM	45µM	53	27
N=C1/C(=C\c2ccc(Br)o2)C(=O)N=C2SC(CC(=O)N3CCOCC3)=NN12	28.2µM	/	15.8µM	17.8µM	?	?	23.9
Cc1ccccc1/C=C/c1nc2ccccc2c(=O)[nH]1	22µM	.	?	?	?	47	85
COc1ccc(NC(=O)C(=O)NNC(=O)COc2ccc(OC)cc2)cc1	.	/	.	.	.	/	/
N#Cc1c(SCC(=O)Nc2nc3ccc(Br)cc3s2)sc2c(O)cc(=O)[nH]c12	35µM	/	6.3µM	11µM	32µM	67	15	Pol kappa inh-2=8.4
CCOC(=O)c1c(NC(C)=O)c2c3c(sc2n1Cc1nc(-c2ccc(Cl)cc2)oc1C)CCCC3	.	/	.	/	.	/	/
CCNc1nc(NCC)n2c(SCC(=O)Nc3ccc(OC(F)F)cc3)nnc2n1	/	?	?	?	.	/	?
Cc1nnc(NC(=O)c2sc3nc(-c4cccs4)cc(C(F)(F)F)c3c2N)s1	35µM	.	28µM	6.3µM	?	42	67
Cc1cc(=O)[nH]c(N/N=C/c2c(O)n(-c3ccccc3)c(=O)c3ccccc23)n1	45µM	.	.	22µM	.	75	60
CCN1C(=O)/C(=C\C=C\c2ccccc2[N+](=O)[O-])SC1=S	.	/	.	.	.	/	/
Cc1cccc(-n2ccnc2SCC(=O)Nc2nc3ccccc3s2)c1	?	/	?	.	.	/	/
Cc1nc2ccc(C(=O)O)cc2c2c1CC(C)S2 (configuration not stated)	22µM	/	5µM	2.5µM	32µM	19	9.5
COc1cc(C=NNc2nc3c([nH]2)c(=O)n(C)c(=O)n3C)ccc1O	/	/	.	.	.	/	/
CC(C)(C)c1ccc(-c2nc(SCC(=O)Nc3ccc(Cl)cc3)[nH]c(=O)c2C#N)cc1	79.4µM	/	44.7µM	28.2µM	?	?	?	Pol kappa inh-2=?
O=C(O)c1ccc(/C=N/NC(=O)c2cc(-c3ccc4c5c(cccc35)CC4)n[nH]2)cc1	28.2µM	.	?	25.1µM	?	59.7	37.9	Pol kappa inh-2=11.9
O=C(O)CCc1cc(I)c(O)c(I)c1	/	/	/	/	.[19.4 µM]	/	/
COC(=O)c1ccc(NC(=O)c2ccc(NC(=O)c3ccco3)cc2)cc1	.	/	?	?	.	?	/
Nc1cccc2c(O)cc(S(=O)(=O)O)cc12	/	/	3.2µM	2.8µM	8.9µM	6.7	6	PGK validate=5.2µM;Pol kappa inh-2=2.7
Cc1ccc(NC(=O)CSc2ccc(-c3ccco3)nn2)cc1	?	/	.	.	.	/	/
